In PubChem BioAssay AID1159580 (chemical genetic matrix, 2015):
Where “and” joins values, the source holds several entries; their conditions need not be identical. Equal entries are not always repeated. Among all 5,500 compounds or so, about 2,000 (36%) were called active. Roughly 18% stayed inconclusive and do not appear here. No stated cut-off is given here; in the data, active means normalized growth mostly below about 0.91 (no sharp cut-off); inconclusive means no clear call, values can overlap the other calls; inactive means mostly above about 0.92. The list shows a part of the results.

Experiment: chemical genetic growth profiling, strain panel (AID 1159580);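 further: tested at 20 µM; growth read once vehicle control cultures reached saturation at 30 °C; 1 = growth at the plate median or of vehicle wells; lower values mean less growth of the strain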
Details: S. cerevisiae deletion strains, growth OD

Measured: normalized growth

COc1ccc(C(Cl)=C(c2ccc(OC)cc2)c2ccc(OC)cc2)cc1
inactive: locus YAL021C, strain ccr4, active compounds read low 1.04 | locus YAL026C, strain drs2, active compounds read low 1.03 | locus YAL030W, strain snc1, active compounds read low 1.03 | locus YBL061C, strain skt5, active compounds read low 0.992 | locus YBR009C, strain hhf1, active compounds read low 1.01 | locus YBR021W, strain FUR4, active compounds read low 0.994 | locus YBR023C, strain chs3, active compounds read low 0.993 | locus YBR171W, strain sec66, active compounds read low 1.03 | locus YBR229C, strain ROT2, active compounds read low 1.01 | locus YBR231C, strain swc5, active compounds read low 1.03 | locus YBR279W, strain paf1, active compounds read low 0.984 | locus YCL011C, strain gbp2, active compounds read low 1.02 | locus YCL016C, strain dcc1, active compounds read low 0.985 | locus YCL029C, strain bik1, active compounds read low 1.01 | locus YCL061C, strain MRC1, active compounds read low 1.03 | locus YCL069W, strain vba3, active compounds read low 1.03 | locus YCR088W, strain abp1, active compounds read low 1.02 | locus YDL005C, strain med2, active compounds read low 1.03 | locus YDL035C, strain GPR1, active compounds read low 0.989 | locus YDL040C, strain nat1, active compounds read low 1.03 | locus YDL074C, strain BRE1, active compounds read low 1.03 | locus YDL101C, strain DUN1, active compounds read low 1.03 | locus YDL134C, strain PPH21, active compounds read low 0.981 | locus YDL185W, strain tfp1, active compounds read low 1.01 | locus YDL192W, strain arf1, active compounds read low 1.02 | locus YDR001C, strain nth1, active compounds read low 1.02 | locus YDR069C, strain doa4, active compounds read low 0.993 | locus YDR101C, strain arx1, active compounds read low 0.997 | locus YDR137W, strain rgp1, active compounds read low 0.97 | locus YDR150W, strain NUM1, active compounds read low 1.01 | locus YDR159W, strain sac3, active compounds read low 1.01 | locus YDR162C, strain NBP2, active compounds read low 1 | locus YDR195W, strain ref2 1.06 | locus YDR297W, strain sur2, active compounds read low 1.02 | locus YDR318W, strain mcm21, active compounds read low 1.01 | locus YDR334W, strain swr1, active compounds read low 1.04 | locus YDR335W, strain msn5, active compounds read low 1 | locus YDR388W, active compounds read low 1.03 | locus YDR392W, strain spt3, active compounds read low 1 | locus YDR502C, strain sam2, active compounds read low 1.01 | locus YEL003W, strain gim4, active compounds read low 1.03 | locus YEL037C, strain rad23, active compounds read low 1.03 | locus YEL061C, strain CIN8 (second series), active compounds read low 1.06 | locus YEL061C, strain CIN8, active compounds read low 1.01 | locus YER015W, strain faa2, active compounds read low 1.03 | locus YER016W, strain bim1, active compounds read low 0.971 | locus YER110C, active compounds read low 1.03 | locus YER111C, strain swi4, active compounds read low 1.03 | locus YER155C, strain BEM2 (second series), active compounds read low 1.03 | locus YER155C, strain BEM2, active compounds read low 1.02 | locus YER167W, strain BCK2, active compounds read low 1.01 | locus YFR010W, strain ubp6, active compounds read low 1.02 | locus YGL078C, strain dbp3, active compounds read low 1.01 | locus YGL086W, strain mad1, active compounds read low 0.998 | locus YGL167C, strain pmr1, active compounds read low 1.01 | locus YGL173C, strain kem1, active compounds read low 1.03 | locus YGL227W, strain vid30, active compounds read low 1.02 | locus YGL240W, strain doc1, active compounds read low 1.05 | locus YGL248W, strain PDE1, active compounds read low 1.03 | locus YGL253W, strain hxk2, active compounds read low 0.999 | locus YGR135W, strain pre9, active compounds read low 1.04 | locus YGR252W, strain gcn5, active compounds read low 1.04 | locus YHR013C, strain ard1, active compounds read low 1.04 | locus YHR027C, strain rpn1, active compounds read low 0.989 | locus YHR030C, strain SLT2, active compounds read low 1.01 and 0.939 | locus YHR079C, strain IRE1 (second series), active compounds read low 1.02 | locus YHR079C, strain IRE1, active compounds read low 0.963 | locus YHR094C, strain hxt1, active compounds read low 1.03 | locus YHR129C, strain ARP1, active compounds read low 1.02 | locus YHR142W, strain chs7, active compounds read low 1.06 | locus YHR200W, strain rpn10, active compounds read low 1.02 | locus YIL066C, strain RNR3, active compounds read low 1 | locus YIL073C, strain SPO22, active compounds read low 1.03 | locus YIL125W, strain kgd1, active compounds read low 1.01 | locus YIR030C, strain dcg1, active compounds read low 1.02 | locus YJL092W, strain hpr5, active compounds read low 1.02 | locus YJL095W, strain BCK1 (second series), active compounds read low 1.03 | locus YJL095W, strain BCK1, active compounds read low 1.06 and 0.963 | locus YJL115W, strain asf1, active compounds read low 1.02 | locus YJL129C, strain trk1, active compounds read low 1.04 | locus YJL134W, strain LCB3, active compounds read low 1.01 | locus YJL154C, strain vps35, active compounds read low 1.03 | locus YJL164C, strain tpk1, active compounds read low 1.01 | locus YJL166W, strain qcr8, active compounds read low 1.04 | locus YJL168C, strain set2, active compounds read low 1.03 | locus YJL187C, strain SWE1 (second series), active compounds read low 1.04 | locus YJR043C, strain POL32, active compounds read low 0.999 | locus YJR066W, strain TOR1, active compounds read low 0.965 | locus YJR075W, strain HOC1, active compounds read low 1.03
